Compound activity deposited in PubChem BioAssay by National Center for Advancing Translational Sciences (NCATS).
Rows were chosen to be rich in hits. Some 0.78% of all compounds tested hit in one or more screens of this group.
CCT chaperon mod – High-Throughput Screening for Modulators of Cytosolic Chaperonin Activity. purified chaperonin ATPase assay, HTRF ADP detection, 30 min. actives 0.3% (n = 360,000). activity change, % (no concentration beside the values), hits read low. AID 651819, 2012; in the data active means activity change below about -30%; further: on the % scale 0 is the no-effect control and ±100 the full control effect
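Nucleotide hydrolysis assay: TRiC at 20–40 nM final (set by batch activity) with 10 uM ATP, 30 min at 37 °C, in presence of 76 uM compound. Detection by competitive ADP HTRF, 30 min ambient.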
PI4K2A block – qHTS for small molecular inhibitors of PI4K2A | Phosphatidylinositol 4-kinase type 2-alpha (Homo sapiens), Q9BTU6 | purified PI4K2A, ADP-Glo luminescence, 1 h; stronger effect = lower value | activity change, negative = inhibition, % at 76.9 µM | actives 0.13% (n = 420,000) | AID 1346378, 2018; in the data active means activity change below about -50%; inconclusive means mostly about -30% to -49%;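 further: -100% = wells without enzyme as full effect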
Target sequence (Q9BTU6 whole entry, looked up): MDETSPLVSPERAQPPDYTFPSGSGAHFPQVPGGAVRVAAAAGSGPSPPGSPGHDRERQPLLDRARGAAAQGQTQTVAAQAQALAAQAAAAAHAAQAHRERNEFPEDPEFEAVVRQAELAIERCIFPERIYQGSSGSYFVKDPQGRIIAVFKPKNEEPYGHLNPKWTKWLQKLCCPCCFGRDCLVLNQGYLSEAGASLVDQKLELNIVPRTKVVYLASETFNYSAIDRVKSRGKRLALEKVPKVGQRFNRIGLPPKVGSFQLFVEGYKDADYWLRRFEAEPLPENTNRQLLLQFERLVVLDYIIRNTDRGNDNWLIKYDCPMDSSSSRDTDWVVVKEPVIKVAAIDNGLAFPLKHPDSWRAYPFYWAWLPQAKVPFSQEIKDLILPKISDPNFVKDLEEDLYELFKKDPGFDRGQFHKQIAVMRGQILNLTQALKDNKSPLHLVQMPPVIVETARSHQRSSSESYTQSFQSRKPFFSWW
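ADP-Glo luminescence measured ADP generated by PI4K2A enzyme (4 ug/mL before mixing) with 1.2 mM PI substrate (pre-mix) and 300 microM ATP (pre-mix). Tris pH7.5 buffer with MgCl2, Triton X-100; 1 h reaction at ambient temperature.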
PINK1 modulator – A Quantitative High throughput Screen to Identify Chemical Modulators of PINK1 Expression. AID 624263, 2012. actives 0.2% (n = 410,000). Potency, µM (highest dose often 76.6 µM), for the others: top-dose activation (PINK1 increase), actives largely listed as activators. PINK1 immunofluorescence, high-content cytometry, 24 h; active means well fitted activation curve with a large enough effect; inconclusive means small, poorly fitted or top-dose-only effect; cell line not stated here; further: potency means the concentration at half of the fitted maximal effect; % of control where 0% means no effect; nearly all actives have a fitted effect of over 65% in size
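Stable cell line, 250 cells/well, 12 h attachment; compounds pinned at 5 concentrations, 24 h; CCCP control. Fixed with nuclear dye, primary antibodies 12 h at 10 degrees C, secondary plus cell stain; laser-scanning cytometer read.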
Tb PGK inh – qHTS Assay to Find Inhibitors of Phosphoglycerate Kinase; Phosphoglycerate kinase, glycosomal (Trypanosoma brucei brucei), P07378; PGK/GAPDH coupled, Kinase-Glo luminescence, 60 min; Potency, µM (doses to about 57.5 µM), without a hit: at the highest dose activity change, negative = inhibition, hits mostly inhibitors; actives 0.043% (n = 380,000); AID 602233, 2012; further: potency means the concentration at half of the fitted maximal effect; on the % scale 0 is the no-effect control and ±100 the full control effect; nearly all actives have a fitted effect of over 60% in size
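Luminescent ATP detection (Kinase-Glo Plus) follows a 60-minute room-temperature incubation, with wells lacking PGK as controls. Buffer: 100 mM TEA (pH 7.6), 5 mM MgCl2, 0.01% Tween-20. Coupling enzyme GAPDH (100 nM final) supplies unstable 1,3-BPG in-well.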
GLS inhibitor – qHTS for Inhibitors of Glutaminase (GLS). Glutaminase kidney isoform, mitochondrial (Homo sapiens), O94925. GLS enzymatic activity, qHTS titration. Potency, µM (doses to about 45.5 µM), inactives show at the top dose activity change, negative = inhibition, actives largely listed as inhibitors. actives 0.21% (n = 410,000). AID 624170, 2012; further: potency means the concentration at half of the fitted maximal effect; on the % scale 0 is the no-effect control and ±100 the full control effect
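Glutamate formation by hKGA was monitored fluorometrically using coupled glutamate oxidase, HRP and Amplex Red. Substrate was added as 1 mM L-glutamine solution; incubation was 30 min at RT after an initial read.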
The depositor's hits bear a star; i = inactive; u = inconclusive; x = no result given; [ ] = dose if it differs, or a comment. Unless noted, the call rests on the fitted dose curve; in most records, active means well fitted curve in the direction sought with a large enough effect; inconclusive means small, poorly fitted or top-dose-only effect, or another doubt; inactive means no such curve, though single readings can be large; an effect the other way counts as inactive or inconclusive.

SMILES	CCT chaperon mod	PI4K2A block	PINK1 modulator	Tb PGK inh	GLS inhibitor
CCN(C(=O)COC(=O)c1cnccn1)c1cccc2ccccc12	1	2	-1%	-1%	1%
COc1ccnc2c1CCCCC2S(=O)c1nc2ccccc2[nH]1 (centres undefined)	x	-2	x	x	x
CCCOc1ccc(C2C(C(=O)c3cc4ccccc4o3)=C(O)C(=O)N2c2cc(C)on2)cc1 (centres undefined)	0	1	25µM*	0%	6%
O=C(CSc1nnnn1C1CC1)N1CCN(c2ccccc2F)CC1	0	0	0%	1%	11%
Cc1ccc(CNC(=O)CCS(=O)(=O)c2ccc(Br)cc2)cc1	2	-4	3%	u	11µM*
CCCCCOc1ccc(NC(=O)c2cc(SC)ccc2Cl)cc1	-3	0	14µM*	-2%	-8%
CCCCCCCCCn1c2c(c(=N)c3c1CCC3)CCC2	-6	1	-1%	-5%	1%
O=C(Cc1c(F)cccc1Cl)Nc1ccon1	-1	12	7.9µM*	-6%	2%
CC(=O)N1CCC(N(CCN2CCOCC2)C(=S)Nc2c(C)cccc2C)CC1	-35*	-1	1%	-22%	11%
Nc1ccc(C(=O)N(CCO)CCO)cc1	-1	-2	2%	3%	7%
Cc1ccccc1Cn1c(=O)c2c(nc3n2CCN3Cc2ccco2)n(C)c1=O	-1	2	1%	i	7.9µM*
CCOC(=O)Cc1csc(N/N=C\c2cccc(Br)c2)n1	0	-12	4%	-6%	20µM*
CCN(CC)CC(=O)OCC(=O)[C@@]1(O)CC[C@H]2[C@@H]3CCC4=CC(=O)CC[C@]4(C)[C@H]3[C@@H](O)C[C@@]21C	x	1	x	x	x
CC#CC[C@@H](C)[C@@H](O)/C=C/[C@H]1[C@H]2c3cccc(CCCC(=O)O)c3O[C@H]2C[C@@H]1O	x	x	x	x	13%
COC1=CC(=O)c2nc(Cl)ccc2C1=O	-2	-58*	4%	x	-10%
C/C(=N\Nc1cccc(C(=O)O)c1)c1cc2ccccc2o1	1	-3	-1%	-14%	u
Cn1cccc1C(=S)N1CCOCC1	-1	9	-2%	3%	4%
CSC1=NC=C(C#N)C2=NC(c3c(Cl)cccc3Cl)NN12 (centres undefined)	2	6	0%	x	11µM*
O=C(O)CCC(=O)Nc1ccc(Cc2ccc(NC(=O)CCC(=O)O)c(O)c2)cc1O	-1	0	0%	-3%	1.4µM*
O=C(NCCc1ccccn1)C1CC12CCN(C(=O)c1c(F)cccc1Cl)CC2 (centres undefined)	x	x	1%	x	x
O=C(Nc1ccccc1C(=O)O)c1cc(S(=O)(=O)NCc2ccccc2)ccc1Cl	-60*	0	4%	6%	9%
COc1ccccc1NC(=O)N1CCN(c2cccc(C(F)(F)F)c2)CC1	0	0	-6%[38.3 µM]	i	-1%
CC(=O)c1cc2ccccc2s1	x	-1	x	x	x
COc1cc(NCCCCC(C)N)c2nccc(C)c2c1 (centres undefined)	1	-9	-1%	6%	7%
COc1ccc(-c2ccnc(-c3ccc(O)cc3)n2)cc1	-2	12	0%	6%	0%
SMILES	CCT chaperon mod	PI4K2A block	PINK1 modulator	Tb PGK inh	GLS inhibitor
C=C(C)C(=O)Nc1cccc(C2=NOC3(C2)C[C@@H](C(N)=O)N(C(=O)/C=C/C=C/C)C3)c1 (some centres undefined)	-1	-27	1%	u	11µM*
COCC1CCCN(Cc2ccc3c(c2)CN(C(=O)c2ccc(OC)nc2OC)CCO3)C1 (centres undefined)	x	x	0%	x	x
CO/N=C(/C(=O)N[C@@H]1C(=O)N2C(C(=O)O)=C(CSc3nnnn3C)CS[C@H]12)c1csc(N)n1	x	x	x	x	2%
CCCc1ccc(C(=O)NC(=O)c2ccccc2O)cc1	-2	0	45µM*	-8%	17%
CC1=C(C#N)C(=O)NC(=O)/C1=C\c1ccc(-c2cc(C)c(C)cc2[N+](=O)[O-])o1	-4	-10	-1%	-14%	11µM*
CC(=O)Nc1cc(C(=O)N2CCN(C(=O)c3ccco3)CC2)cc2ncn(CCc3ccccn3)c12	x	x	1%	x	x
COc1ccc(-c2cc(C(=O)Nc3cc(OC)c(OC)c(OC)c3)no2)cc1	-34*	-3	-1%	-9%	-11%
O=C(COc1ccccc1)Nc1nnc(S(=O)(=O)N2CCCC2)s1	-47*	-4	0%	-3%	-3%
CCN(Cc1ccccc1)S(=O)(=O)c1cc(C(=O)Nc2cc(Cl)cc(Cl)c2)ccc1F	x	2	45µM*	i	-9%
COc1cc(/C=C2\SC(c3ccc(C)cc3)=NC2=O)cc(OC)c1OC	-64*	8	19%[38.3 µM]	x	-7%
COc1cc(/C=C2\SC(c3ccc(C)cc3)=NC2=O)ccc1O	0	0	-1%[38.3 µM]	x	0%
Cc1ccc(C(=O)NCCc2nnc3n2CCN(Cc2cc(C)cc(C)c2)CC3)cc1	x	x	-1%	x	x
Cc1ccc(S(=O)(=O)CCC(=O)OCC(=O)NCc2ccc(F)cc2)cc1	-1	5	2%	-8%	-7%
S=C(NNc1ccnc2cc(Cl)ccc12)Nc1ccc(Cl)cc1Cl	0	3	8.9µM*	-10%	-10%
Cc1nnc(SCC(=O)N2CCN(c3ccccc3F)CC2)n1C1CC1	-97*	4	-1%	0%	-2%
OC1CCN(Cc2ccc3c(c2)CN(C/C=C/c2ccco2)CCO3)CC1	x	x	1%	x	x
CN(C(=O)CSc1nncn1-c1ccccc1)c1ccccc1	-3	1	-1%	0%	u
CCNc1nc(-c2cc(C)n(Cc3ccco3)c2C)cs1	-6	-5	u	-3%	-4%
CN(C(=O)CSc1nc(N)nn1-c1ccccc1)c1ccccc1	-70*	3	0%	2%	-2%
CN(C)S(=O)(=O)c1ccc2[nH]cc(/C=C/c3nc4ccccc4c(=O)n3-c3ccccc3)c2c1	-1	-10	11µM*	4%	17%
Cc1c(/C=N/NC(=O)c2ccccc2O)c2ccccn2c1C(=O)c1ccc(F)cc1	1	-5	28µM*	2%	14%
CCC(=O)Nc1ccc2c(c1)C(=O)N(C1CCCCC1)C2=O	-1	7	3.5µM*	-6%	-9%
CCCc1cc(=O)oc2cc(C)c(CN3CCCC3)c(O)c12	-5	u	2%	-5%	10µM*
COc1ccc(NC(=O)c2cccc([N+](=O)[O-])c2)cc1	1	2	1%	-3%	5%
COC(=O)CN1C(=O)[C@H]2[C@@H](C3CC3)N3C(=O)CN(Cc4ccccn4)C(=O)[C@@]3(Cc3ccccc3)[C@H]2C1=O	-40*	4	1%	5%	2%
CN1C(=O)/C(=C\c2ccc(N(C)C)cc2)OC1=S	0	3	32µM*	-4%	u
